Data on 32 molecules can be found in ChEMBL document CHEMBL4513141, “CO-ADD screening of NIH (USA) - Clinical Collection” (2021).

In one assay the test system is Staphylococcus aureus. To be noted: Concentration 20 uM; ASSAY_TEST Inhibition of Bacterial Growth; detection method Absorption (OD600); MEDIA CAMHB; plate type 384well; NBS; CORNING #3640; time 18 hr.
In the next assay the test system is Escherichia coli. As to conditions: Concentration 20 uM; ASSAY_TEST Inhibition of Bacterial Growth; detection method Absorption (OD600); MEDIA CAMHB; plate type 384well; NBS; CORNING #3640; time 18 hr.

Potency and affinity values are given separately.

For `Cc1c(C(=O)NN2CCCCC2)nn(-c2ccc(Cl)cc2Cl)c1-c1ccc(I)cc1`, the Inhibition was found to be 8.26% in the assay on Staphylococcus aureus and 1.46% in the assay with Escherichia coli.
As to `CC(O)CO.N[C@@H](C(=O)N[C@@H]1C(=O)N2C(C(=O)O)=C(CSc3c[nH]nn3)CS[C@H]12)c1ccc(O)cc1`, the Inhibition in the assay on Staphylococcus aureus is 31.82%; in the assay with Escherichia coli, 5.65%.
For `O=C1N[C@H](C(=O)O)CS1` [PROCYSTEINE], the results for the Inhibition in the assay on Staphylococcus aureus and in the assay on Escherichia coli were 10.52% and 6.28%, respectively.
For the molecule `CC(C)NCC(O)COc1ccc(CC(N)=O)cc1` (centres undefined) [ATENOLOL], the Inhibition in the assay on Staphylococcus aureus amounted to 9.69%; in the assay with Escherichia coli, 2.4%.
Turning to `O=C(O)CCNC(=O)c1ccc(N=Nc2ccc(O)c(C(=O)O)c2)cc1`, the Inhibition with Staphylococcus aureus was 1.56%; with Escherichia coli it was -1.37%.
For `Cl.OC(CCN1CCCC1)(c1ccccc1)C1CCCCC1` (centres undefined) [PROCYCLIDINE HYDROCHLORIDE], the results for the Inhibition with Staphylococcus aureus and in the assay with Escherichia coli were 17.75% and -5.9%, respectively.
In the case of `O=C(C1CCCCC1)N1CC(=O)N2CCc3ccccc3C2C1` (centres undefined) [PRAZIQUANTEL], the values for the Inhibition with Staphylococcus aureus and with Escherichia coli were 20.65% and 3.85%, respectively.
With `CC(C)(C)NC(=O)[C@@H]1C[C@@H]2CCCC[C@@H]2CN1C[C@@H](O)[C@H](Cc1ccccc1)NC(=O)[C@H](CC(N)=O)NC(=O)c1ccc2ccccc2n1.CS(=O)(=O)O` [SAQUINAVIR MESYLATE], the values for the Inhibition with Staphylococcus aureus and with Escherichia coli were -19.12% and 7.7%, respectively.
The corresponding values for `O=C1N=C([O-])NC1(c1ccccc1)c1ccccc1.[Na+]` [PHENYTOIN SODIUM] are 10.31% and 2.45%.
Taken in the same sequence, the figures for `Cl.O=C(O)/C=C/c1ccc(Cn2ccnc2)cc1` were -2.16% and 6.89%.
For the molecule `CCCC(=O)Nc1ccc(OCC(O)CNC(C)C)c(C(C)=O)c1.Cl` (centres undefined) [ACEBUTOLOL HYDROCHLORIDE], the Inhibition worked out at 10.2% in the assay on Staphylococcus aureus and 2.85% in the assay with Escherichia coli.
As for `O=c1c(O[C@@H]2O[C@H](CO)[C@H](O)[C@H](O)[C@H]2O)c(-c2ccc(O)c(O)c2)oc2cc(O)cc(O)c12` [HYPEROSIDE], the Inhibition is 7.34% in the assay with Staphylococcus aureus and 3.89% in the assay on Escherichia coli.
For `NS(=O)(=O)Cc1noc2ccccc12` [ZONISAMIDE], the Inhibition is 1.04% in the assay on Staphylococcus aureus and 0.42% in the assay with Escherichia coli.
On to `COc1ccc(C2CNC(=O)C2)cc1OC1CCCC1` (centres undefined) [ROLIPRAM], for which the results for the Inhibition with Staphylococcus aureus and in the assay with Escherichia coli were 10.42% and 5.39%, respectively.
Regarding `CC(COc1ccccc1)NC(C)C(O)c1ccc(O)cc1.Cl` (centres undefined) [ISOXSUPRINE HYDROCHLORIDE], the Inhibition was 10.12% in the assay on Staphylococcus aureus and -2.1% with Escherichia coli.
Consider `Cl.O=C(NCC1CCCCN1)c1cc(OCC(F)(F)F)ccc1OCC(F)(F)F` (centres undefined), for which the Inhibition in the assay with Staphylococcus aureus is given as 10.41%; in the assay with Escherichia coli it was -6.42%.
As for `OCc1cccnc1` [NICOTINYL ALCOHOL], the Inhibition came out at 10.46% in the assay on Staphylococcus aureus and 0.45% in the assay on Escherichia coli.
As for `NC(=O)N1c2ccccc2CC(=O)c2ccccc21` [OXCARBAZEPINE], the Inhibition in the assay with Staphylococcus aureus was 15.1%; in the assay with Escherichia coli, -1.4%.
Regarding `Cc1occc(=O)c1O` [MALTOL], the results for the Inhibition with Staphylococcus aureus and with Escherichia coli were 14.12% and 4.13%, respectively.
Taken in the same sequence, the figures for `CC(=O)OCC(=O)[C@@]1(O)CC[C@H]2[C@@H]3CCC4=CC(=O)C=C[C@]4(C)[C@H]3[C@@H](O)C[C@@]21C` [PREDNISOLONE ACETATE] were 11.59% and 1.81%.
Turning to `CC(=O)OCC(CCn1cnc2cnc(N)nc21)COC(C)=O` [FAMCICLOVIR], the Inhibition was determined as 12.23% in the assay with Staphylococcus aureus and 6.38% in the assay with Escherichia coli.
Take `CC(=O)OCC(=O)C12OC3(CCCC3)OC1CC1C3CCC4=CC(=O)C=CC4(C)C3(F)C(O)CC12C` (centres undefined): the Inhibition in the assay with Staphylococcus aureus amounted to 19.97%; in the assay on Escherichia coli it was 7.38%.
Take `CCc1cc(C(N)=S)ccn1` [ETHIONAMIDE]: the Inhibition in the assay on Staphylococcus aureus was determined as 13.26%; in the assay with Escherichia coli, 2.06%.
Consider `CCOC(=O)[C@H](CCc1ccccc1)N[C@@H](C)C(=O)N1Cc2ccccc2C[C@H]1C(=O)O.Cl` [QUINAPRIL HYDROCHLORIDE], for which the Inhibition is 16.74% with Staphylococcus aureus and 4.26% in the assay with Escherichia coli.
`COc1ccccc1N1CCN(CCCNc2cc(=O)n(C)c(=O)n2C)CC1.Cl` [URAPIDIL HYDROCHLORIDE]: the figures for the Inhibition in the assay with Staphylococcus aureus and with Escherichia coli were 12.2% and 0.81%, respectively.
On to `CC(C)NCC(O)c1ccc(NS(C)(=O)=O)cc1.Cl` (centres undefined) [SOTALOL HYDROCHLORIDE], for which the Inhibition is -25.28% in the assay with Staphylococcus aureus and 5.97% in the assay with Escherichia coli.
`Cc1ccsc1C(=CCCN1CCC[C@@H](C(=O)O)C1)c1sccc1C.Cl` [TIAGABINE HYDROCHLORIDE]: the Inhibition in the assay with Staphylococcus aureus was 12.29%; in the assay on Escherichia coli, -1.1%.
The corresponding values for `Sc1ncnc2nc[nH]c12` [MERCAPTOPURINE ANHYDROUS] are 22.75% and 6.85%.
For the molecule `CC[C@]1(O)C[C@@H]2CN(CCc3c([nH]c4ccccc34)[C@@](C(=O)OC)(c3cc4c(cc3OC)N(C=O)[C@H]3[C@@](O)(C(=O)OC)[C@H](OC(C)=O)[C@]5(CC)C=CCN6CC[C@]43[C@@H]65)C2)C1.O=S(=O)(O)O`, the figures for the Inhibition in the assay on Staphylococcus aureus and in the assay on Escherichia coli were 14.29% and -3.68%, respectively.
The corresponding values for `CC(Cc1ccc(O)c(O)c1)(NN)C(=O)O.O` (centres undefined) are 16.15% and 3.56%.
Taken in the same sequence, the figures for `CC(CN1c2ccccc2Sc2ccccc21)N(C)C.Cl` (centres undefined) [PROMETHAZINE HYDROCHLORIDE] were 15.79% and 1.25%.
Consider `CN1CCN(C2=Nc3ccccc3Oc3ccc(Cl)cc32)CC1.O=C(O)CCC(=O)O` [LOXAPINE SUCCINATE], for which the Inhibition is reported as 9.14% in the assay on Staphylococcus aureus and 4.68% in the assay with Escherichia coli.

The Inhibition is the relative decrease from the control value, in per cent.
